Entries with a potency or affinity are not part of this list. Calls of active or inactive are those of the source.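 Rule for the calls: active = fitted half-maximal concentration within the tested dose range, moderate curve steepness, a statistically real signal drop, and little compound fluorescence or tag-binding interference; inactive = the rest.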

The test deals with Cell division control protein 42 homolog (Homo sapiens) (UniProt P60953). Nature of the test: activated mutant Cdc42 GTP-binding inhibitors, dose response, biochemical, multiplex bead flow cytometry, Bodipy-FL-GTP (AID 1333). To be noted: bead-based flow cytometry; series mostly up to 100 µM; GTP binding signal, percent: at the top concentration.
With `O=C(O)c1c(C(F)(F)F)ccnc1SCc1ccccc1`, the “GTP binding signal, percent” value was 175% (inactive).
Turning to `Cc1cc(C)n2nc(C(=O)N3CCCC(CNS(=O)(=O)c4cccs4)C3)cc2n1` (configuration not stated), the “GTP binding signal, percent” value is 52.8% (inactive).
As for `CCC(C)C(=O)Nc1ccc(OC)cc1OC` (configuration not stated), the “GTP binding signal, percent” value was 37.3% (inactive).
For `Cc1ccc(-n2nc3c(SCCN4CCOCC4)nnc(C)c3c2C)cc1`, the “GTP binding signal, percent” value was 34.7% (inactive).
Then `CCCCCn1nc(C(=O)OCC(=O)c2c(N)n(C)c(=O)n(C)c2=O)c2ccccc2c1=O`, with 57.9% (inactive); and `COCCCNc1nc(=S)[nH]c2cc(OC)c(OC)cc12`, with 24.9% (inactive); and `COc1ccccc1Oc1ccccc1C(=O)O`, with 76.4% (inactive).
As for `Cc1nn(CCc2nn[nH]n2)c2nc(-c3ccc(C4CCCCC4)cc3)cc(C(F)(F)F)c12`, the “GTP binding signal, percent” value is 30.8% (inactive).
For `O=c1c2ccc([N+](=O)[O-])cc2ncn1CCOc1ccccc1`, the “GTP binding signal, percent” value was 52.9% (inactive).
With `CSc1nnc(-c2cc(Br)ccc2N=Cc2c(C)[nH]n(-c3ccccc3)c2=O)c(=O)[nH]1`, the “GTP binding signal, percent” value is 29.5% (inactive).
Then `Cc1ccc(N=Nc2c(N)[nH]n3c(=O)cc(C)nc23)cc1`, with 26% (inactive); and `O=C(N/N=C/c1c(O)n(Cc2ccccc2)c(=O)c2ccccc12)c1cccnc1`, with 29.4% (inactive); and `CCn1cc(C(=O)OCC(=O)c2cc(C)n(-c3cccc(C(F)(F)F)c3)c2C)c(=O)c2ccc(C)nc21`, with 19.4% (inactive).
Next, `Cc1sc2ncnc(N/N=C/c3ccc(O)cc3)c2c1C`: 49.3% (inactive); `O=c1[nH]c2ccc(S(=O)(=O)NCc3ccccc3)cc2[nH]1`: 52.5% (inactive); `CCc1ccc(Cn2nnc(C(=O)O)c2C(=O)O)cc1`: 47.4% (inactive).
Next, `Cc1cc(NS(=O)(=O)c2ccc(NC(=O)c3cc4c(=O)n5ccccc5nc4s3)cc2)nc(C)n1`: 44.3% (inactive).

For the origin of these results see PubChem BioAssay.
